# Screens as filed in PubChem BioAssay.
# Calb FLC: affects C. albicans growth with fluconazole | growth inhibition, % (test concentration not listed) | 300,000 tested, 0.57% active | AID 1979 | C. albicans CaCi-2 (fluconazole-resistant clinical isolate) + fluconazole, Alamar Blue growth, 48 h;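 active = growth inhibition above about 58% in most replicates, limit read from the data, passing the limit was not always enough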;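 also: all wells also contain fluconazole at 8 µg/ml as a sub-toxic cotreatment; 0% = median of DMSO wells and 100% = median of geldanamycin control wells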
# IDE cell activ: boosts human insulin-degrading enzyme activity in HEK cells | FAbeta-B cleavage, fluorescence polarization; 0% vehicle, 100% cell-free pure enzyme wells | activation, % at 5.96 µM | P14735 | 340,000 tested, 0.073% active;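 active = activation above the mean of all tested compounds plus 3 SD, set per screening campaign, cut at about 17% in these data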
# TPT1 inhibitor: C. albicans TPT1 enzyme inhibition. inhibition, % at 5 µM. 300,000 tested, 0.81% active. recombinant caTPT1, FP RNA substrate dephosphorylation. AID 1962;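 active = inhibition above the mean of all tested compounds plus 3 SD, set per screening campaign, cut at about 24% in these data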;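 also: plate controls were DMSO alone for no effect and ferristatin control at 100 nM for full effect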
# IDE inh: cellular human IDE inhibition. AID 434962. P14735. inhibition, % at 5.59 µM. 320,000 tested, 0.41% active. HEK cells, FAbetaB cleavage, fluorescence polarization;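 active = percent inhibition above the average of all tested compounds plus 3 SD, set per screening campaign, cut at about 16% in these data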;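 also: IDE supplied by intact live HEK cells; FP after avidin binding of uncleaved biotin substrate so inhibition keeps polarization high; 0% = DMSO wells and 100% = 60 µM reference IDE inhibitor Ii1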
# Rpn11 block: blocks the human proteasome subunit Rpn11; O00487; human 26S proteasome, Ub4-pepOG fluorescence polarization; 20S core pre-blocked with epoxomicin; inhibition, % at 20 µM; 360,000 tested, 0.59% active;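 active = inhibition at 20 µM, scaled to each plate's controls, above about 33%, limit read from the data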
# Rin1-Abl PPI inh: human Rin1-Abl interaction inhibition; P00519+Q13671; TR-FRET Rin1/Abl binding, biochemical; inhibition, % at 7.35 µM; 360,000 tested, 0.4% active; AID 588664; in the data active = inhibition above about 5%, passing the limit was not always enough
# Rin1 Abl conf: confirmation of inhibitors of human Rin1-Abl interaction | shares compounds with Rin1-Abl PPI inh | TR-FRET Rin1-Abl binding, purified proteins | 1,300 tested, 49% active | inhibition, % at 7.35 µM
# GFP quench: GFP fluorescence interference artifact | shares compounds with Rin1-Abl PPI inh | inhibitors/quenchers counterscreen | inhibition, % at 6.75 µM | 1,300 tested, 8.5% active | AID 602125;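 also: ABL1-eGFP fusion protein alone without its partner RIN1-SBP; 0% = protein with vehicle and 100% = wells lacking protein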
# GFP quench dose: quenches GFP in dose response, Rin1-Abl counter-screen. shares compounds with Rin1-Abl PPI inh. GFP fluorescence interference/quenching counterscreen. IC50, µM. 230 tested, under 10 active; call rule not given here;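 also: ABL1-eGFP fusion protein alone without its RIN1 binding partner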
# * = called active by the depositor; ? = inconclusive; / = no result shown. In the library only some 2.3% were active in any assay of this set; here they are far more common. Rule as the data show it, unless noted: active = inhibition above about 6.5%; inactive = the rest.
SMILES,Calb FLC,IDE cell activ,TPT1 inhibitor,IDE inh,Rpn11 block,Rin1-Abl PPI inh,Rin1 Abl conf,GFP quench,others
COC(=O)c1ccc(COC(=O)C23CC4CC(CC(O)(C4)C2)C3)o1,4,-2,1,11,4,20*,17*,1,GFP quench dose=>68
Cc1ccc(Cl)cc1N1C(=O)CC(C)(C)CC1=O,7,0,-1,-3,-5,7.2*,-3,1,
Cc1ccc(C(=O)NC(C)c2ccc(-n3ccnc3)cc2)cc1S(=O)(=O)N1CCOCC1 (stereo not drawn),-4,-8,0,7,14,11*,16*,0,
COc1ccccc1/C=C1/C(=O)N(c2ccccc2)N=C1C,-5,1,-1,13,-7,13*,1,-1,
CC(=O)c1cccc(-c2ccnc3c2CC(C(=O)NCc2ccc(N4CCN(C)CC4)cc2)O3)c1 (stereo not drawn),/,/,/,/,1,25*,18*,-1,GFP quench dose=>68
O=C1OC(NCc2cccnc2)(c2ccc(Cl)cc2)c2ccccc21 (stereo not drawn),33,1,4,-9,-2,12*,7.4*,-2,
O=C(COc1nsnc1N1CCOCC1)Nc1ccc(Br)cc1,-5,4,-3,0,-1,0,/,/,
COc1cc(/C=C2\COC/C(=C\c3cc(OC)c(OC)c(OC)c3)C2=O)cc(OC)c1OC,12,7,/,/,0,0,/,/,
OC(Cc1cccc(C=NN2CCOCC2)n1)(C(F)(F)F)C(F)(F)F,/,/,/,/,-8,2,/,/,
O=C(O)c1ccc2nc(-c3ccco3)c(-c3ccco3)nc2c1,0,4,/,/,-28,14*,2,5,
O=C(CCN1C(=O)S/C(=C\c2ccccc2)C1=O)N1CCOCC1,-3,4,0,0,7,-7,/,/,
COc1ccccc1NC(=O)c1ccc(NS(=O)(=O)c2ccc(F)c(F)c2F)cc1,?,5,-2,-1,-8,1,/,/,
CN(C(=O)c1ccc(NC(=O)Cc2ccc(NC(=O)C3CCCN(C(=O)C4CCCC4)C3)cc2)cc1)C1CC1 (stereo not drawn),/,-7,/,-2,2,13*,19*,2,
CCCCOC(=O)C1=C(C)NC2(O)c3ccccc3C(=O)C12O (stereo not drawn),1,0,0,4,1,7.8*,1,-2,
NC(=O)N/N=C/c1coc2ccc(O)cc2c1=O,4,4,-2,0,-1,-6,/,/,
O=C1[C@@H](Oc2ccccc2)[C@@H](c2ccccc2)N1c1cccnc1,/,-4,/,/,0,13*,10*,-1,
Cc1cc2nc(/C=C/c3cccnc3)[nH]c2cc1C,1,1,/,/,1,0,/,/,
CCCCCC(=O)Nc1ccc2ccccc2c1,23,6,0,-2,-6,0,/,/,
O=C(Cc1ccc(Cl)cc1)NCC(=O)N1CCC2(CC1)NCCc1[nH]cnc12,/,/,/,/,1,4,/,/,
COc1ccccc1N1CCN(c2ccnc3cc(Cl)ccc23)CC1,-1,-11,1,7,-3,-1,/,/,
CN(C(=O)c1ccc(NC(=O)Cc2ccc(NC(=O)C3CCN(C(=O)CCc4ccccc4)CC3)cc2)cc1)C1CC1,/,0,/,0,7,12*,17*,0,
O=C(N/N=C/c1cccnc1)c1cc(O)c(O)c(O)c1,12,-5,-2,10,-9,62*,74*,21*,
CCOC(=O)c1ccc2ncc(C(=O)OCC)c(NCCN(C)C)c2c1,4,0,-1,-4,-124,7.9*,-1,1,
O=C(C[C@H]1C[C@H](C(=O)N2CCCCC2)[C@@]2(CCc3ccccc3)c3[nH]c4ccc(Cl)cc4c3CCN2C1=O)NCCC1=CCCCC1,/,4,/,/,-3,-2,/,/,
COc1ccc(CN2CCN(Cc3c[nH]c4ccccc34)CC2CCO)c(F)c1 (stereo not drawn),-19,4,-2,8,4,-2,/,/,
